Reference: the supplement of paper PMC6555819

Columns and labels:
Assay in all cases: PBM binding z-score (relative to random genomic background probes); higher = stronger binding; sequences stand for … in GC…GCGATTGACAGCGTAGAATGAAGG
[1] = tested on: FXR:RXRa (NR concentration 270 nM, RXRa partner concentration 90 nM)
Summary of the method: (§1)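 On custom Agilent 4×180K arrays, double-stranded probes with 34-nt variable regions carried direct-repeat seeds, single-nucleotide variants, half-site ablations or random human genomic background. Ligand-free nuclear receptor dimers were applied for 1 h, and binding was read with antibodies against each partner (one per run). Binding z-scores come from regression-normalized fluorescence, with the random background probes as reference.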

[2] = tested on: LXRa:RXRa (NR concentration 270 nM, RXRa partner concentration 90 nM)
Summary of the method: as §1

[3] = tested on: LXRa homodimer (NR concentration 270 nM)
Summary of the method: as §1

[4] = tested on: LXRb:RXRa (NR concentration 270 nM, RXRa partner concentration 90 nM)
Summary of the method: as §1

[5] = tested on: LXRb homodimer (NR concentration 270 nM)
Summary of the method: as §1

[6] = tested on: PPARa:RXRa (NR concentration 270 nM, RXRa partner concentration 90 nM)
Summary of the method: as §1

[7] = tested on: PPARg:RXRa (NR concentration 180 nM, RXRa partner concentration 90 nM)
Summary of the method: as §1

[8] = tested on: PPARg:RXRa 270nM:90nM, anti-RXR (NR concentration 270 nM, RXRa partner concentration 90 nM)
Summary of the method: as §1

[9] = tested on: PPARg:RXRa 30nM:10nM, anti-RXR (NR concentration 30 nM, RXRa partner concentration 10 nM)
Summary of the method: as §1

[10] = tested on: PPARg:RXRa 90nM:30nM, anti-RXR (NR concentration 90 nM, RXRa partner concentration 30 nM)
Summary of the method: as §1

[11] = tested on: PPARg:RXRa DBDmut IVT, anti-RXR (DBD mutation: RXRa K156A/R161A, NR concentration 270 nM, RXRa partner concentration 90 nM)
Summary of the method: as §1

[12] = tested on: PPARg:RXRa IVT, anti-PPARg (NR concentration 270 nM, RXRa partner concentration 90 nM)
Summary of the method: as §1

[13] = tested on: PPARg DBDmut:RXRa IVT, anti-PPARg (DBD mutation: PPARg1 K132A/R137A, NR concentration 270 nM, RXRa partner concentration 90 nM)
Summary of the method: as §1

[14] = tested on: PPARg DBDmut IVT, anti-PPARg (DBD mutation: PPARg1 K132A/R137A, NR concentration 270 nM)
Summary of the method: as §1

[15] = tested on: PPARg homodimer (NR concentration 180 nM)
Summary of the method: as §1

[16] = tested on: PXR:RXRa (NR concentration 270 nM, RXRa partner concentration 90 nM)
Summary of the method: as §1

[17] = tested on: PXR homodimer (NR concentration 270 nM)
Summary of the method: as §1

[18] = tested on: RARa:RXR (NR concentration 270 nM, RXRa partner concentration 90 nM)
Summary of the method: as §1

[19] = tested on: RARa homodimer (NR concentration 270 nM)
Summary of the method: as §1

[20] = tested on: RARb:RXRa (NR concentration 270 nM, RXRa partner concentration 90 nM)
Summary of the method: as §1

Sequence | PBM binding z-score [1] | PBM binding z-score [2] | PBM binding z-score [3] | PBM binding z-score [4] | PBM binding z-score [5] | PBM binding z-score [6] | PBM binding z-score [7] | PBM binding z-score [8] | PBM binding z-score [9] | PBM binding z-score [10] | PBM binding z-score [11] | PBM binding z-score [12] | PBM binding z-score [13] | PBM binding z-score [14] | PBM binding z-score [15] | PBM binding z-score [16] | PBM binding z-score [17] | PBM binding z-score [18] | PBM binding z-score [19] | PBM binding z-score [20]
CGAACTAGGTCATCCAGGCCAGTGAATACATTGA | 4.42 | 2.58 | 0.198 | 1.84 | -0.0916 | 4.97 | 7.7 | 6.3 | 3.77 | 5.63 | 7.88 | 8.53 | 3.15 | 2.65 | 2.08 | 1.61 | 0.572 | 2.4 | 0.167 | 3.91
GGAACGAGGGCATTCGAGTTGCTAGCATGGCGAT | 0.791 | 0.5 | -0.577 | -0.157 | -0.675 | 0.953 | 0.443 | 0.479 | -0.435 | -0.173 | 2.56 | 2.02 | -0.0761 | -0.825 | -0.911 | 2.3 | -0.0583 | 0.598 | -0.778 | 1.8
TGAATGAGGTTAAAGATCAGGGATCGTGGCGTCG | 2.72 | 2.32 | -0.45 | 1.43 | 0.3 | 4.23 | 5.54 | 6.39 | 4.69 | 6.83 | 2.1 | 3.36 | 0.927 | 0.328 | 2.57 | 1.75 | -0.845 | 3.09 | -0.37 | 1.85
ACAGACAGGTGATGAAGATAACTCAGGCTATCAT | -0.21 | -0.125 | -0.283 | -0.276 | -0.0745 | -0.164 | 0.734 | -0.057 | 0.429 | 0.0893 | -0.0309 | 0.209 | 0.00107 | 0.948 | 0.0066 | -0.435 | 0.0307 | -0.227 | 0.47 | 0.0491
CCTACTGGGCCATGGTCATTGATCAGTCAAAGCA | 0.0298 | -0.313 | -0.591 | -0.226 | -1.02 | 0.969 | 1.05 | 1.3 | -0.281 | 0.872 | 3.04 | 3.48 | -0.574 | -0.734 | 0.222 | -0.316 | -0.489 | -0.363 | -1.03 | 0.532
AGCGAAAGGTCGACGAGGTGAGTATACACCGTTT | 4.18 | 2.97 | -0.376 | 2.37 | -0.286 | 4.3 | 3.21 | 3.62 | 0.842 | 2.31 | 0.519 | 1.89 | 0.248 | 0.154 | 1.07 | 2.86 | 0.276 | 3.47 | -0.0264 | 3.84
TCTTGTAGATTAATAGAGGTTAAGAAAGTGCGCT | 1.31 | 4.17 | 2.85 | 2.28 | 0.623 | 2.07 | 0.283 | 2.2 | 3.11 | 2.59 | 2.32 | 0.996 | 0.986 | 0.929 | 1.23 | 3.4 | 0.795 | 2.2 | 0.565 | 1.21
ACTAGTCGGTCAGCTGAGGTCACACACAATTCGG | 5.04 | 4.68 | 4.97 | 3.86 | 1.32 | 4.15 | 2.51 | 2.99 | 0.573 | 2 | 3.9 | 3.98 | 0.395 | 0.525 | 3.35 | 5.95 | 2.63 | 4.69 | 2.2 | 4.16
TCTTGTAGATCAGCAGGTTAAGATAGCTGGCCAA | -0.0531 | 0.217 | -0.176 | 0.312 | -0.375 | 0.692 | -0.179 | 1.28 | 2.71 | 1.95 | 1.75 | 0.446 | 0.0165 | 0.121 | 0.155 | 0.31 | -0.37 | 0.429 | -0.336 | 0.168
ACAGACAGGCGAGTGAAGGTAACTCAGCTGGACG | 0.222 | -0.221 | -0.463 | -0.649 | -0.426 | -0.25 | 0.686 | -0.142 | -0.453 | -0.153 | -0.427 | -0.121 | 0.466 | -0.29 | 0.0641 | -0.279 | -0.674 | 0.193 | -0.258 | 0.0266
TCTTGTAAATCAAGCAGGTTAAGAAAGCCTGAGT | 0.618 | 0.47 | -0.237 | 0.526 | -0.289 | 0.845 | -0.51 | 1.34 | 2.8 | 2.01 | 1.54 | -0.000502 | -0.116 | 0.31 | -0.337 | 0.678 | 0.119 | 0.64 | 0.0275 | 0.495
CCTACTGGGCCACAGGTCATTGATTCCAATGCTC | 1.51 | 1.55 | 1.48 | 2.12 | 0.443 | 4.11 | 8.34 | 7.57 | 6.11 | 7.68 | 4.78 | 5.99 | -0.262 | -0.356 | 1.06 | 1.75 | 0.334 | 2.03 | -0.37 | 2.26
TAAATGAGGTTATAAGATCAGGGAACGTTGCAAA | 1.94 | 2.28 | 0.212 | 1.55 | 0.646 | 2.85 | 2.1 | 2.73 | 2.19 | 2.51 | 2.84 | 2.73 | 1.59 | 1.61 | 0.912 | 1 | 0.251 | 1.62 | 0.307 | 1.33
